Values joined by “and” are separate entries in the source; they are usually repeats but may differ in a detail not shown here. Equal entries are not always repeated. Inconclusive results are not listed. Where a call stands in place of a potency, no number is given. Active and inactive are the calls of the source. Unless noted, calls come from the whole dose curve; as a rule, active = well fitted curve in the direction sought with a large enough effect in the repeat runs; inconclusive = weak or mixed curves; inactive = no such curve, though single readings can be large; an effect the other way counts as inactive or inconclusive.
Columns and labels:
[1] = target: Progesterone receptor (Homo sapiens) (UniProt P06401); test: qHTS assay to identify small molecule agonists of the progesterone receptor (PR) signaling pathway (AID 1346784; calls by dose curve; note: nearly all actives have a fitted effect of over 30% in size)
Summary of the method: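 Agonist qHTS: compounds pinned onto 3,000 PR-UAS-bla HEK 293T cells per well in charcoal-stripped serum medium, 16hr at 37C, then beta-lactamase activity measured by LiveBLAzer FRET fluorescence after 2 hours at room temperature.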

[2] = target: Progesterone receptor (Homo sapiens) (UniProt P06401); test: qHTS assay to identify small molecule antagonists of the progesterone receptor (PR) signaling pathway (AID 1346795; active = well fitted inhibition curve with a large enough effect in the signal ratio in the repeat runs, not every such curve was filed as active; the % refers to the signal ratio; note: potency is the fitted concentration of half-maximal effect)
Summary of the method: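 Antagonist mode with agonist R5020 at 1 nM final and 16 hr incubation at 37C. Reporter was beta-lactamase driven by UAS in HEK293T (PR-UAS-bla), 2% charcoal-stripped serum; signal from LiveBLAzer FRET substrate, 2 hr at room temperature.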

[3] = qHTS assay to identify small molecule agonists of the progesterone receptor (PR) signaling pathway - cell viability counter screen (AID 1346799; calls by dose curve; note: nearly all actives have a fitted effect of over 45% in size)
Summary of the method: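 Cytotoxicity measured by CellTiter-Glo luminescence (30 min, RT) in the same wells as the PR beta-lactamase agonist read. Those HEK293T cells had 16 h compound treatment at 37 C in 2% charcoal-stripped FBS medium.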

[4] = qHTS assay to identify small molecule antagonists of the TGF-beta/Smad signaling pathway - cell viability counter screen (AID 1346824); note: nearly all actives have a fitted effect of over 50% in size; note: potency is the fitted concentration of half-maximal effect
Summary of the method: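 SBE-bla HEK 293T cells were plated overnight at 37 C, then given compounds in DMSO plus TGF-beta1 (added as 0.25 ng/mL solution) for 5 hr. After the bla read, CellTiter-Glo was added to the same wells and luminescence read after 30 min at room temperature.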

[5] = qHTS assay to identify small molecule agonists of the TGF-beta/Smad signaling pathway - cell viability counter screen (AID 1346829); note: nearly all actives have a fitted effect of over 45% in size; note: potency is the fitted concentration of half-maximal effect
Summary of the method: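 HEK 293T SBE-bla line, 5 hr compound exposure at 37 C, multiplexed CellTiter-Glo viability read by luminescence.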

[6] = qHTS assay to identify small molecule agonists of the TGF-beta/Smad signaling pathway (AID 1346859; active = well fitted activation curve with a large enough effect in the signal ratio in the repeat runs, not every such curve was filed as active; the % refers to the signal ratio; note: series mostly up to about 77 µM)
Summary of the method: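 Fluorescence (ex 405 nm; em 460 and 530 nm) was read 2 h after LiveBLAzer FRET substrate at RT. The preceding compound treatment of overnight-plated SBE-bla HEK293T cells lasted 5 h at 37 C.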

[7] = target: Thyrotropin-releasing hormone receptor (Homo sapiens) (UniProt P34981); test: qHTS assay to identify small molecule antagonists of the thyrotropin-releasing hormone receptor (TRHR) signaling pathway (AID 1346877; active = well fitted inhibition curve with a large enough effect in the repeat runs, not every such curve was filed as active; note: series mostly up to about 51 µM)
Summary of the method: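 Calcium signal in dye-loaded TRHR/HEK293 cells; compounds added 5 min before TRH (1 nM final); fluorescence monitored 3 min at 1 s steps.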

[8] = target: Thyrotropin-releasing hormone receptor (Homo sapiens) (UniProt P34981); test: qHTS assay to identify small molecule agonists of the thyrotropin-releasing hormone receptor (TRHR) signaling pathway (AID 1346891; calls by dose curve; note: series mostly up to about 58 µM)
Summary of the method: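 Agonist-mode intracellular calcium readout: kinetic fluorescence over 3 min at 1 s intervals after compound addition to TRHR-HEK293 cells (18 h seeded, 2 h dye-loaded at 37 C). Fifteen concentrations, triplicates.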

[9] = qHTS assay to identify small molecule antagonists of the progesterone receptor (PR) signaling pathway - cell viability counter screen (AID 1346798); note: nearly all actives have a fitted effect of over 50% in size; note: potency is the fitted concentration of half-maximal effect
Summary of the method: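 Cytotoxicity read as CellTiter-Glo luminescence (30 min, room temperature) in the same wells as the beta-lactamase readout. HEK293T PR-UAS-bla cells in charcoal-stripped 2% FBS received compound and R5020, then 16 h at 37C, 5% CO2.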

Progesterone receptor (Homo sapiens), sequence (P06401 whole entry, looked up): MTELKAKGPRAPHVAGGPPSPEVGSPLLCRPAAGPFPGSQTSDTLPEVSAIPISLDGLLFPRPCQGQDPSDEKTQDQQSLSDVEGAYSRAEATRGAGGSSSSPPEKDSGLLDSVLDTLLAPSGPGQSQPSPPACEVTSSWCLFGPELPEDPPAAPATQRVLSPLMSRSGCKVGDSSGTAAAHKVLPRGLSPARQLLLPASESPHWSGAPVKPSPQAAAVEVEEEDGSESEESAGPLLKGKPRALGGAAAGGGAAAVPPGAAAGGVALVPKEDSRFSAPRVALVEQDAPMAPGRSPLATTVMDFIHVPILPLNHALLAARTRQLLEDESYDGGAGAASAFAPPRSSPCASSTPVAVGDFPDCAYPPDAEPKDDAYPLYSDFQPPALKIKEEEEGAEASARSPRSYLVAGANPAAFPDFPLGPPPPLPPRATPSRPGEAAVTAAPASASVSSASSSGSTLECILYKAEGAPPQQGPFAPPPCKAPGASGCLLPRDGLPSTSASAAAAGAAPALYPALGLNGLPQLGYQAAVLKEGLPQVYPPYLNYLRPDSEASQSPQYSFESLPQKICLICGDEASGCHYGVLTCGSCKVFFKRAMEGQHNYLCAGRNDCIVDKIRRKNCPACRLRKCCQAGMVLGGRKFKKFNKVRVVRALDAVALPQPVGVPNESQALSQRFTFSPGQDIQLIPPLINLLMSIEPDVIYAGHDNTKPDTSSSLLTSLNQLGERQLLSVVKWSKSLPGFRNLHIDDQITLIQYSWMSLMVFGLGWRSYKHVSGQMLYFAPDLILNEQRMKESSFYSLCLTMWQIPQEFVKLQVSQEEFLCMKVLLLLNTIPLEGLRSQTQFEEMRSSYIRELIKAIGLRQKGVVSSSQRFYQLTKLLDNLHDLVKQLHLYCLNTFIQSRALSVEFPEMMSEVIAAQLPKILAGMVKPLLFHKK
Thyrotropin-releasing hormone receptor (Homo sapiens), sequence (P34981 whole entry, looked up): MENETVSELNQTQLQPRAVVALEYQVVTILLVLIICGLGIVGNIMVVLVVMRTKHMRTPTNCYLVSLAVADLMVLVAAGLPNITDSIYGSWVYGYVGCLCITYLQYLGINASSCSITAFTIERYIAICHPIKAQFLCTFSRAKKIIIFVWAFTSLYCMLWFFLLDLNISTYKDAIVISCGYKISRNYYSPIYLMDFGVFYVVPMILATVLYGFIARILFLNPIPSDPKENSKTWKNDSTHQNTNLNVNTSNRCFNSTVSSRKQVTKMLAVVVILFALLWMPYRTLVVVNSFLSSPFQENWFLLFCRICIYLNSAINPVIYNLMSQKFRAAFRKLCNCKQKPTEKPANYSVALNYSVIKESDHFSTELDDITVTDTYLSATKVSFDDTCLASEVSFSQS

Row | Structure (SMILES) | Potency [1] | Potency [2] | Potency [3] | Potency [4] | Potency [5] | Potency [6] | Potency [7] | outcome [8] | Potency [9]
1 | N#CCCCCC#N | inactive | inactive | inactive | inactive | inactive | inactive | inactive | inactive | –
2 | CC(C)=CC1C(C(=O)OCc2cccc(Oc3ccccc3)c2)C1(C)C (configuration not stated) | inactive | inactive | inactive | inactive | inactive | inactive | inactive | inactive | –
3 | CCCCCCCCCc1ccc(O)cc1 | inactive | 27.6 µM (active) and 61.1 µM (active) | inactive | inactive | inactive | inactive | – | inactive | inactive
4 | Clc1ccccc1-c1nnc(-c2ccccc2Cl)nn1 | inactive | inactive | inactive | inactive | inactive | inactive | inactive | inactive | inactive
5 | COP(=S)(OC)SCn1nnc2ccccc2c1=O | inactive | – | inactive | inactive | inactive | inactive | – | inactive | –
6 | OC(c1ccc(Cl)cc1)(c1cncnc1)c1ccccc1Cl (configuration not stated) | inactive | 13.7 µM (active) | – | inactive | inactive | inactive | inactive | inactive | inactive
7 | Cn1c(-c2ccccc2)cc(-c2ccccc2)[n+]1C | inactive | inactive | inactive | inactive | inactive | inactive | inactive | inactive | inactive
8 | Nc1ccc2ccccc2c1 | inactive | inactive | inactive | inactive | inactive | inactive | – | inactive | inactive
9 | CCCCCCCC[N+](C)(CCCCCCCC)CCCCCCCC | inactive | – | – | 15.5 µM (active) and 49 µM (active) | 49 µM (active) | – | – | – | 30.6 µM (active)
10 | CN(C)c1ccccc1 | inactive | inactive | inactive | inactive | inactive | inactive | inactive | inactive | inactive
11 | ClCc1ccccn1 | inactive | inactive | inactive | inactive | inactive | inactive | inactive | inactive | inactive
12 | Clc1cccc(C(Cl)(Cl)Cl)n1 | inactive | inactive | inactive | inactive | inactive | inactive | – | – | –
13 | O=C1CCCO1 | inactive | inactive | inactive | inactive | inactive | inactive | – | inactive | inactive
14 | O=[N+]([O-])c1ccc(Nc2ccccc2)cc1 | inactive | – | – | inactive | inactive | inactive | inactive | inactive | inactive

From PubChem BioAssay (Tox21)
